In PubChem BioAssay:
Potency and affinity values are given separately. Active and inactive are the calls of the source. Where a call stands in place of a potency, no number is given. No rule for the calls is given here.

Assay: A549 cell cytotoxicity, dose response, cytotoxicity control, plate reader, cherry-pick, antagonist series (AID 743412)
Conditions: series mostly up to 26 µM

| Compound | outcome |
| --- | --- |
| COc1ccc2nc(-c3ccc(F)cc3)sc2c1 | inactive |
| O=C(c1cc(-c2ccc(Cl)cc2Cl)on1)N1CCOCC1 | inactive |
| O=C(Nc1ccccc1)c1cn2ccccc2n1 | inactive |
| COc1ccc(CC(=O)Nc2cccc(-c3nnc(-c4cccc(C)c4)o3)c2)cc1OC | inactive |
| COc1ccc2sc(NC(=O)c3ccco3)nc2c1 | inactive |
| C[C@@H]1CN([C@H](C)CO)C(=O)CCCn2nncc2CO[C@H]1CN(C)C(=O)Nc1cccc2ccccc12 | inactive |
| COc1ccccc1CCn1cnc(-c2ccccc2OC)c1C(C)C | inactive |
| O=C(Nc1nc2ccccc2s1)c1ccc2sc([C@H]3C[C@H](O)[C@@H](CO)O3)nc2c1 | inactive |
| CCC(=O)Nc1cc2nn(-c3ccc(OC)cc3)nc2cc1C | inactive |
| O=C(NCCc1ccccc1)c1ccc2c(c1)OCCO2 | inactive |
| COC(=O)c1ccc2nc(NC(=O)C(C)(C)C)sc2c1 | inactive |
| Cc1ccc(-c2nnc(Nc3ccccc3)o2)cc1 | inactive |
| CCc1ccn2cc(-c3cc(-c4ccccc4)no3)nc2c1 | inactive |
| Cc1ccc(-c2cc(C(=O)N(C)Cc3cnn(C)c3C)c3cc(Br)ccc3n2)cc1 | inactive |
| COc1ccc(-c2csc(NC(=O)c3ccc(OCC(=O)N4CCOCC4)c(OC)c3)n2)cc1 | inactive |
| Cc1ccccc1S(=O)(=O)N1[C@H](C#N)[C@H](c2ccc(C#CC3CCCCC3)cc2)[C@H]1CO | inactive |
| Cc1cc(C(=O)CSc2nnc(N)s2)c(C)n1Cc1cccs1 | inactive |
| c1ccc(COc2ccc(OCCCN3CCCC3)cc2)cc1 | inactive |
| C=CCN1CCN(C(=O)CCCc2ccccc2)CC1 | inactive |
| Cc1csc(NC(=O)c2ccc(OCC3CCCO3)cc2)n1 (centres undefined) | inactive |

| Compound | outcome |
| --- | --- |
| Cc1csc(NC(=O)c2cnc3ccccc3n2)n1 | inactive |
| Cc1ccc(-n2ncc3c(N4CCN(c5ccccc5)CC4)ncnc32)c(C)c1 | inactive |
| Cc1ccc(-c2noc(-c3cccs3)n2)cc1 | inactive |
| CC1CCCN(c2ncnc3c2cnn3-c2ccccc2)C1 (centres undefined) | inactive |
| COc1ccc(-c2[nH]ncc2-c2ccc3c(c2)OCCO3)c(O)c1 | inactive |
| O=c1c2c(nc3cc(-c4ccc(F)cc4)[nH]n13)CCCC2 | inactive |
| COc1ccc(NC(=O)Nc2cccc([N+](=O)[O-])c2)cc1Cl | inactive |
| O=C(O)c1ccc(N/N=C/c2c[nH]c3ccccc23)cc1 | inactive |
| c1ccc(-n2nnnc2Sc2ncnc3sc4c(c23)CCCC4)cc1 | inactive |
| CCOC(=O)c1sc(NC(=O)Nc2ccccc2F)nc1C | inactive |
| O=C(Nc1ccc(N2CCN(C(=O)c3ccc(Cl)cc3)CC2)cc1)c1cc2ccccc2o1 | inactive |
| Clc1ccc(OCc2nc(-c3ccccn3)no2)c(Br)c1 | inactive |
| C[C@H](CO)N1C[C@H](C)[C@H](CN(C)C(=O)Cc2ccccc2)OCCCC[C@H](C)Oc2ccc(NC(=O)Nc3ccc(C(F)(F)F)cc3)cc2C1=O | inactive |
| COc1cc(NC(=O)c2cccc3c(-c4cccnc4)coc23)cc(OC)c1OC | inactive |
| Cc1cc(C)c(Cc2c(C)nc3c(C(=O)NCc4ccco4)cnn3c2C)c(C)c1 | inactive |
| CC(=O)N1CCCC(c2cc(C(=O)Nc3ccccc3)no2)C1 (centres undefined) | inactive |
| COc1cccc(-c2cc(C(=O)Nc3cccc(O)c3)no2)c1 | inactive |
| CCS(=O)(=O)N1Cc2ccccc2CC1C(=O)Nc1nc2ccccc2s1 (centres undefined) | inactive |
| O=C(Nc1nc2c(s1)CCCC2)C1COc2ccccc2O1 (centres undefined) | inactive |
